Screens from PubChem BioAssay.
TEAD-YAP block – TEAD-YAP interaction inhibition; hit rate 1.4% among 640,000; HEK-TIYL cells, TEAD-Gal4/YAP UAS-luciferase luminescence; inhibition, % at 9.12 µM; AID 1259422; in the data active = inhibition above about 32%
FBW7 activator – activators of human E3 ligase FBW7. hit rate 0.13% among 650,000. Q969H0. AlphaScreen FBW7–phospho-cyclin E peptide binding, activator screen. normalized activity (activation), % at 26.1 µM; in the data active = normalized activity above about 1.9%;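 also: purified mutant Fbw7 with reduced substrate affinity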
GPR151 activ – activates the human receptor GPR151; Q8TDV0; PathHunter beta-arrestin GPR151 cells, luminescence; activation, % at 11.2 µM; hit rate 1% among 650,000; AID 1508602; in the data active = activation above about 4.9%
Target sequence (Q8TDV0 whole entry, looked up): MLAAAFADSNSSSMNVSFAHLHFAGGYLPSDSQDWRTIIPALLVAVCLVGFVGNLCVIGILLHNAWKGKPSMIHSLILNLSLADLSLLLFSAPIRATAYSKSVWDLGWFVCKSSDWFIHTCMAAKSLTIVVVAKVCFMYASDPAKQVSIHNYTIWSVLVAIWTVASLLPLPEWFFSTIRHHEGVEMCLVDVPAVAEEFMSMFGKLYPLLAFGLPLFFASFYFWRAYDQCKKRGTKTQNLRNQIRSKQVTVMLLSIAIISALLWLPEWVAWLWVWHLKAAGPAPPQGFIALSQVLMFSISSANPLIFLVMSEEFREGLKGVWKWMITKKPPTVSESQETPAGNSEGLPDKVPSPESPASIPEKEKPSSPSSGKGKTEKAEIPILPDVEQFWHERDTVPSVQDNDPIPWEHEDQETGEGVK
MITF primary – blocks human microphthalmia-associated transcription factor; AlphaScreen MITF homodimerization, bead proximity signal; inhibition, % at 2.6 µM; hit rate 0.91% among 650,000; AID 1259374; in the data active = inhibition above about 50%
Numbers stand for hits; ! = not confirmed by another sample. The list is not random: actives were taken first. Their share in the collection is about 3.5%.

Results for CCSc1ncc(Cl)c(C(=O)N2CCN(c3ccccc3OC)CC2)n1 ?
TEAD-YAP block: 60; FBW7 activator: inactive; GPR151 activ: inactive; MITF primary: inactive

How did CCc1ccccc1NC(=O)CSC1=C(C#N)C(c2ccc(C)o2)C2=C(CCCC2=O)N1 (configuration not stated) do in these assays?
TEAD-YAP block: 55.2; FBW7 activator: inactive; GPR151 activ: inactive; MITF primary: inactive

How did Cc1cc(Br)ccc1N1C(=O)/C(=C/c2ccc(Cl)cc2)C=C1c1ccccc1 do in these assays?
TEAD-YAP block: inactive; FBW7 activator: 1.9; GPR151 activ: inactive; MITF primary: inactive

Results for CCC(=O)NC(c1cccs1)c1cc([N+](=O)[O-])c2cccnc2c1O (configuration not stated) ?
TEAD-YAP block: inactive; FBW7 activator: inactive; GPR151 activ: inactive; MITF primary: inactive

Results for C=CCN1C(=O)/C(=C\c2cc(C)n(-c3ccccc3)c2C)C(C(=O)OC)=C1C ?
TEAD-YAP block: inactive; FBW7 activator: inactive; GPR151 activ: inactive; MITF primary: inactive

Results for Cc1nc(-c2ccccc2)sc1CCNC(=O)c1cccs1 ?
TEAD-YAP block: inactive; FBW7 activator: inactive; GPR151 activ: inactive; MITF primary: inactive

Results for COc1ccc(C2CC2(Cl)Cl)cc1[N+](=O)[O-] (configuration not stated) ?
TEAD-YAP block: inactive; FBW7 activator: inactive; GPR151 activ: inactive; MITF primary: inactive

How did CCCN1CCN(C(=O)c2sc3ncnc(NCc4ccco4)c3c2C)CC1 do in these assays?
TEAD-YAP block: inactive; FBW7 activator: inactive; GPR151 activ: inactive; MITF primary: inactive

Results for Cc1cc(NCCc2ccc(O)cc2)nc(-c2ccc(N3CCN(C)CC3)cc2)n1 ?
TEAD-YAP block: 53; FBW7 activator: inactive; GPR151 activ: inactive; MITF primary: inactive

How did COc1ccc(/C=c2\sc3nc(=O)c(Cc4ccccc4)nn3c2=O)c(OC)c1 do in these assays?
TEAD-YAP block: inactive; FBW7 activator: inactive; GPR151 activ: inactive; MITF primary: inactive

How did Cc1ccccc1N=c1oc2ccccc2cc1-c1nc2ccccc2[nH]1 do in these assays?
TEAD-YAP block: 42.7; FBW7 activator: inactive; GPR151 activ: inactive; MITF primary: inactive

How did CC(=NCc1ccco1)c1c(C)[nH]n(-c2nc3ccccc3s2)c1=O do in these assays?
TEAD-YAP block: 41.1!; FBW7 activator: inactive; GPR151 activ: inactive; MITF primary: inactive

What do the screens show for `Nc1c(C(=O)c2ccc(Cl)cc2)sc2nc(-c3ccccc3)c3c(c12)CCCC3`?
TEAD-YAP block: inactive; FBW7 activator: inactive; GPR151 activ: inactive; MITF primary: inactive

Results for Cc1nnc2c(N3CCc4ccccc43)nc3ccccc3n12 ?
TEAD-YAP block: inactive; FBW7 activator: inactive; GPR151 activ: inactive; MITF primary: inactive

What do the screens show for `N#CC1=C2SCC(O)(c3ccccc3)N2C(=O)CC1c1cccs1` (configuration not stated)?
TEAD-YAP block: 42; FBW7 activator: inactive; GPR151 activ: inactive; MITF primary: inactive

What do the screens show for `CC(C)N(C(=O)c1ccco1)c1nnc(-c2cccnc2)s1`?
TEAD-YAP block: inactive; FBW7 activator: inactive; GPR151 activ: inactive; MITF primary: inactive

Results for COc1ccc(CCNC(=O)c2ccnc(-c3cccc(N)c3)c2)cc1 ?
TEAD-YAP block: inactive; FBW7 activator: inactive; GPR151 activ: inactive; MITF primary: inactive

Results for COc1ccc(S(=O)(=O)OCC(F)(F)[N+](=O)[O-])cc1Br ?
TEAD-YAP block: 44; FBW7 activator: inactive; GPR151 activ: inactive; MITF primary: inactive

Results for Cc1nc2ncnn2c(NCC2CCCCC2)c1C ?
TEAD-YAP block: inactive; FBW7 activator: inactive; GPR151 activ: inactive; MITF primary: inactive

How did O=C(O)c1cccc2c1NC(c1ccc([N+](=O)[O-])cc1)C1CC=CC21 (configuration not stated) do in these assays?
TEAD-YAP block: inactive; FBW7 activator: inactive; GPR151 activ: inactive; MITF primary: 65.0

How did CC(C)CNC(=O)c1cc(-c2ccc(O)cc2)on1 do in these assays?
TEAD-YAP block: 39.4; FBW7 activator: inactive; GPR151 activ: inactive; MITF primary: inactive

What do the screens show for `COc1cc(C2CC(c3c(O)cc(C)oc3=O)=Nc3ccccc3S2)cc(OC)c1O` (configuration not stated)?
TEAD-YAP block: 44; FBW7 activator: inactive; GPR151 activ: inactive; MITF primary: inactive

Results for O=C1CCCN1CCCNc1nc(Nc2ccc(-n3ccnc3)cc2)nc2c1ncn2-c1ccsc1 ?
TEAD-YAP block: 61; FBW7 activator: inactive; GPR151 activ: inactive; MITF primary: inactive

How did CC(=O)Nc1ccc(S(=O)(=O)Nc2ccc(-c3nc4cccnc4s3)cc2C)cc1 do in these assays?
TEAD-YAP block: inactive; FBW7 activator: inactive; GPR151 activ: inactive; MITF primary: inactive

How did CC(CNS(=O)(=O)c1ccccc1)OC(=O)Nc1cccc2ccccc12 (configuration not stated) do in these assays?
TEAD-YAP block: inactive; FBW7 activator: inactive; GPR151 activ: inactive; MITF primary: inactive

How did O=C1C2=C(C(c3ccc(Cl)cc3)=NCCN2)C(c2ccccc2)N1c1ccccc1 (configuration not stated) do in these assays?
TEAD-YAP block: inactive; FBW7 activator: inactive; GPR151 activ: inactive; MITF primary: inactive

Results for O=C(CN1CCC(Cn2cnc3ccccc32)CC1)Nc1nc2ccc(F)cc2s1 ?
TEAD-YAP block: 56.0; FBW7 activator: inactive; GPR151 activ: inactive; MITF primary: inactive

How did CCCCNC(=O)C(=O)Nc1ccccc1OCC do in these assays?
TEAD-YAP block: inactive; FBW7 activator: 2.3; GPR151 activ: inactive; MITF primary: inactive

How did CC(=O)Nc1ccc(Nc2nc(N3CCC(N4CCOCC4)CC3)nc3c2ncn3-c2ccsc2)cc1 do in these assays?
TEAD-YAP block: 46; FBW7 activator: inactive; GPR151 activ: inactive; MITF primary: inactive

How did CCc1ccc(NS(=O)(=O)c2cc(Br)cc3c2N(C(C)=O)CC3)cc1 do in these assays?
TEAD-YAP block: 47; FBW7 activator: inactive; GPR151 activ: inactive; MITF primary: inactive

How did Nc1c(C(=O)NCc2ccccc2Cl)nnn1Cc1ccc(F)cc1 do in these assays?
TEAD-YAP block: inactive; FBW7 activator: inactive; GPR151 activ: inactive; MITF primary: inactive

How did COc1cccc(/C=N/NC(=S)Nc2cccc(F)c2)c1O do in these assays?
TEAD-YAP block: 40; FBW7 activator: inactive; GPR151 activ: inactive; MITF primary: 58

How did CCOC(=O)/C=C(\Nc1ccc(C)cc1N)c1ccccc1 do in these assays?
TEAD-YAP block: 38; FBW7 activator: inactive; GPR151 activ: inactive; MITF primary: inactive

How did Cc1ccc(COc2ccccc2/C=C2/C(=O)ON=C2c2ccccc2)cc1 do in these assays?
TEAD-YAP block: inactive; FBW7 activator: inactive; GPR151 activ: inactive; MITF primary: 54.1

Results for CCCOc1ccccc1OCCCCN1CCN(C)CC1 ?
TEAD-YAP block: inactive; FBW7 activator: inactive; GPR151 activ: inactive; MITF primary: inactive

What do the screens show for `COc1ccc(C2CC(c3ccc(C)cc3)Nc3ncnn32)cc1OC` (configuration not stated)?
TEAD-YAP block: inactive; FBW7 activator: inactive; GPR151 activ: inactive; MITF primary: inactive

Results for Cc1ccc(NC(=O)CCS(=O)(=O)c2ccc3c(c2)OCC(=O)N3)nc1 ?
TEAD-YAP block: inactive; FBW7 activator: inactive; GPR151 activ: inactive; MITF primary: inactive

What do the screens show for `CCc1c(C)sc2ncn3c(=O)n(CCN4CCCC4)nc3c12`?
TEAD-YAP block: inactive; FBW7 activator: 21; GPR151 activ: inactive; MITF primary: inactive

Results for Cc1ncc(CO)c(/C=N/NC(=O)c2ccc(Cl)c(Cl)c2)c1O ?
TEAD-YAP block: inactive; FBW7 activator: inactive; GPR151 activ: inactive; MITF primary: inactive
